Most compounds without a hit are left out; they make up all but 3.3% or so of the library.
Giardia FBPA inh – blocks Giardia fructose-bisphosphate aldolase activity | Potency, µM (titrated, usually from 59.6 µM), without a hit: top-dose activity, negative = inhibition, hits mostly inhibitors | actives 0.71% (n = 290,000) | A8B2U2 | AID 2451 | purified Giardia FBPA; further: potency means the concentration at half of the fitted maximal effect; on the % scale 0 is the no-effect control and ±100 the full control effect; nearly all actives have a fitted effect of over 55% in size
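40 nM FBPA preincubated 10 min at RT with compound (up to 57.5 uM final), then substrate plus GAPDH/TPI/NAD/arsenate coupling and diaphorase/resazurin added. Fluorescence read after 20 min at RT, 525/598 nm.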
RE007 growth inh – less growth of the S. pombe RE007 Vpr strain | S. pombe RE007 Vpr strain, BacTiter-Glo ATP luminescence, 24 h | Potency, µM (doses to about 92.2 µM), inactives show top-dose activity change, negative = less growth, hits mostly inhibitors | actives 0.21% (n = 360,000) | AID 651644; active means well fitted falling curve with a large enough effect; inconclusive means small, poorly fitted or top-dose-only effect; inactive means no such curve, though single readings can be large or run the other way; further: potency means the concentration at half of the fitted maximal effect; on the % scale 0 is the no-effect control and ±100 the full control effect; nearly all actives have a fitted effect of over 50% in size
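Fission yeast strain RE007, carrying one chromosomally integrated HIV-1 vpr copy, was seeded at OD 0.01 in PMG+AL medium with 23 nL pinned compound. After 24 h at 30 °C and 99% humidity, viability was read by BacTiter-Glo luminescence.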
TbPYK inhibitor – blocks Trypanosoma brucei pyruvate kinase; Q57TT1; TbPYK enzyme, Kinase-Glo Plus ATP luminescence, 45 min; Potency, µM (doses to about 76.8 µM), for the others: at the highest dose activity, negative = inhibition, most hits filed as inhibitors; actives 0.12% (n = 410,000); AID 624173; further: potency means the concentration at half of the fitted maximal effect; on the % scale 0 is the no-effect control and ±100 the full control effect; nearly all actives have a fitted effect of over 50% in size
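Luminescence from Kinase-Glo Plus, added after a 45-minute room-temperature reaction, served as the end-point read-out. The enzyme and substrate were preincubated with compound before ADP (130 uM final) initiated turnover. Concentration-effect curves came from normalized qHTS data.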
LmPK inh – inhibitors of Leishmania mexicana pyruvate kinase. purified LmPK, Kinase-Glo ATP luminescence, 1 h. actives 0.37% (n = 290,000). Potency, µM (series often up to 57.5 µM), without a hit: at the highest dose activity change, negative = inhibition, actives largely listed as inhibitors. Q27686; further: potency means the concentration at half of the fitted maximal effect; on the % scale 0 is the no-effect control and ±100 the full control effect
Target sequence (Q27686 whole entry, looked up): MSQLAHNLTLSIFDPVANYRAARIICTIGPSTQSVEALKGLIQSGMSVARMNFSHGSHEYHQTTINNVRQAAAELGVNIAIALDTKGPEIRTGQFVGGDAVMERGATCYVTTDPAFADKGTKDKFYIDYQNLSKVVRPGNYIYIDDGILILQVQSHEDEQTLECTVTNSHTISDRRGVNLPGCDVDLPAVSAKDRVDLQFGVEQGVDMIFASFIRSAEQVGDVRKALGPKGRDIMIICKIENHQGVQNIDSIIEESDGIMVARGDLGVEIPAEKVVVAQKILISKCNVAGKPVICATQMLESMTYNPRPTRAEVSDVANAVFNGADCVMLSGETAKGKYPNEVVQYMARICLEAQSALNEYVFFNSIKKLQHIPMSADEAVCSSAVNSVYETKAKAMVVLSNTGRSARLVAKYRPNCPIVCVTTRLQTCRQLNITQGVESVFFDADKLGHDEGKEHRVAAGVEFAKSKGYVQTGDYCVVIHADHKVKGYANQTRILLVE
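Pyruvate kinase activity monitored as ATP production (luciferase luminescence). Conditions: 0.1 nM enzyme, 0.5 mM PEP, 0.1 mM ADP, 1 h, RT; normalized against uninhibited and no-enzyme wells.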
Sm TGR inh – blocks Schistosoma mansoni thioredoxin glutathione reductase. Potency, µM (doses to about 114 µM), for inactives: top-dose activity change, negative = inhibition, hits mostly inhibitors. actives 3% (n = 360,000). AID 485364. purified TGR, DTNB reduction, TNB absorbance 405 nm. Q962Y6; further: potency means the concentration at half of the fitted maximal effect; on the % scale 0 is the no-effect control and ±100 the full control effect; nearly all actives have a fitted effect of over 60% in size
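TGR 20 nM + NADPH 100 uM (dispensed conc.), cpd preinc 15 min RT; start with NADPH (500 uM addition) then DTNB (15 mM addition). Kinetic TNB absorbance, 405 nm filter. Four-parameter Hill fit across titration.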
LmPK inh confirm – Blocks LmPK activity, confirmation assay | shares compounds with LmPK inh | purified LmPK, Kinase-Glo ATP luminescence, 1 h | Potency, µM (top dose mostly 57.5 µM), without a hit: top-dose activity change, negative = inhibition, actives largely listed as inhibitors | actives 40% (n = 150) | AID 2559;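 active means compounds giving a full or partial concentration-response curve, as inhibitors or activators; inconclusive means weak, top-dose-only or unclear curve responses; inactive means no response at any tested dose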
The depositor's hits bear a star; [ ] = dose if it differs, or a comment. Unless noted, the call rests on the fitted dose curve; in most records, active means well fitted curve in the direction sought with a large enough effect; inconclusive means small, poorly fitted or top-dose-only effect, or another doubt; inactive means no such curve, though single readings can be large; an effect the other way counts as inactive or inconclusive.

`Cc1ccc(S(=O)(=O)/N=C2/C=C(Sc3ncn[nH]3)C(=O)c3ccccc32)c(C)c1` gave Giardia FBPA inh 1.58µM*, LmPK inh 7.94µM*, Sm TGR inh 0.631µM* and LmPK inh confirm inconclusive.
`Oc1ccc(C23CC4CC(CC(C4)C2)C3)cc1O` gave Giardia FBPA inh -5.6%, RE007 growth inh inconclusive, TbPYK inhibitor inconclusive, LmPK inh 0.282µM*, Sm TGR inh 1.78µM* and LmPK inh confirm -12.6%.
Screening O=C(CN1CCN(Cc2ccc(F)cc2)C1=O)NCc1ccccc1Cl returned TbPYK inhibitor -6.1% and Sm TGR inh 0.4%.
Screening c1ccc(-c2nc(-c3ccccn3)no2)cc1 returned Giardia FBPA inh -2.4%, RE007 growth inh inconclusive, TbPYK inhibitor inconclusive, LmPK inh 3.55µM*, Sm TGR inh -1.5% and LmPK inh confirm 14.6µM*.
`CN(Cc1cccc(-n2cccn2)c1)Cc1cn(C)nc1-c1ccccc1F` gave Giardia FBPA inh -0.1%, RE007 growth inh -10.3%, TbPYK inhibitor -0.5%, LmPK inh -5.3%, Sm TGR inh -35.5% and LmPK inh confirm -6.6%.
For CC(=O)Nc1ccc(OCCOCCOc2ccc(NC(C)=O)cc2)cc1 the results were TbPYK inhibitor -8.5%.
For O=C(NCCc1ccccc1)C(=O)NCC1OCCCN1S(=O)(=O)c1ccc(F)cc1 (configuration not stated) the results were RE007 growth inh -1.4%, TbPYK inhibitor 1.4%, LmPK inh -1.9% and Sm TGR inh 0.7%.
COc1ccc(C(=O)Nc2scc(-c3ccc(Cl)cc3Cl)c2C(N)=O)cc1 was read as Giardia FBPA inh -7.5%, RE007 growth inh -13.9%, TbPYK inhibitor 4.0%, LmPK inh 5.1%, Sm TGR inh -25.3% and LmPK inh confirm 0.3%.
`Cc1ccc(Cl)cc1NC(=O)C1COc2ccccc2O1` (configuration not stated) gave Giardia FBPA inh -5.6%, RE007 growth inh 0.3%, TbPYK inhibitor -1.4%, LmPK inh 0.0% and Sm TGR inh 9.8%.
O=C(Nc1nc(-c2ccc(Cl)cc2)cs1)C1=COCCO1 was read as RE007 growth inh inconclusive, TbPYK inhibitor -4.6% and Sm TGR inh -12.2%.
For CCN1/C(=C/c2ccc3cccc(C)c3[n+]2CC)Sc2ccccc21 the results were Giardia FBPA inh 6.7%, RE007 growth inh inconclusive, TbPYK inhibitor -4.9%, LmPK inh -13.8%, Sm TGR inh 25.9% and LmPK inh confirm -12.5%.
For CCOc1ccc(NC(=O)Nc2ccccc2C(N)=O)cc1 the results were Giardia FBPA inh 1.8%, RE007 growth inh inconclusive, TbPYK inhibitor -15.4%, LmPK inh 3.16µM* and LmPK inh confirm 10.3µM*.
Screening O=C1C=CC(=O)N1CCCCCCN1C(=O)C=CC1=O returned Giardia FBPA inh -2.0%, RE007 growth inh 8.91µM*, TbPYK inhibitor 10µM*, LmPK inh inconclusive, Sm TGR inh -8.9% and LmPK inh confirm inconclusive.
For O=C(CCN1CCC(c2ccccc2)C1)c1cccs1 (configuration not stated) the results were Giardia FBPA inh -7.5%, RE007 growth inh -9.2%, TbPYK inhibitor -7.8%, LmPK inh -2.4% and Sm TGR inh -54.2%.
Cc1occc1C(=O)N/N=C/c1ccc2c(c1)OCO2 was read as Giardia FBPA inh -6.6%, RE007 growth inh inconclusive, TbPYK inhibitor inconclusive, LmPK inh 4.47µM*, Sm TGR inh 1.1% and LmPK inh confirm 16.3µM*.
`O=C(c1ccc(Br)o1)N1CCCc2ccccc21` gave Giardia FBPA inh 5.1%, RE007 growth inh inconclusive, TbPYK inhibitor -4.8%, LmPK inh -11.3% and Sm TGR inh 6.0%.
For Cc1ccc(C)c(CSc2nc3ccncc3n2Cc2nc(-c3ccccc3Cl)oc2C)c1 the results were TbPYK inhibitor -1.9% and Sm TGR inh -14.8%.
Screening CCCOC(=O)c1ccc(OCC(O)CN2CCN(C(=O)c3ccccc3)CC2)cc1 (configuration not stated) returned Giardia FBPA inh -2.3%, RE007 growth inh 9.7%, TbPYK inhibitor 3.1%, LmPK inh 7.7% and Sm TGR inh -13.0%.
`Cc1ccc(Cn2nnc3c(=O)[nH]c(C4CCCN(C(=O)Nc5ccc(F)cc5F)C4)nc32)cc1` (configuration not stated) gave Giardia FBPA inh -3.1%, RE007 growth inh 6.7%, TbPYK inhibitor 0.2%, LmPK inh 8.7%, Sm TGR inh -3.7% and LmPK inh confirm 7.2%.
CCc1nc2c(OCc3ccccc3C(=O)OC)cccn2c1N(C)C(=O)c1ccncc1 was read as RE007 growth inh 1.7%[18.4 µM] and TbPYK inhibitor -3.7%.
For O=C(/C=C/Nc1ccccc1Br)c1ccccn1 the results were Giardia FBPA inh 4.0%, RE007 growth inh -24.9%, TbPYK inhibitor inconclusive, LmPK inh 5.01µM*, Sm TGR inh 0.2% and LmPK inh confirm 20.6µM*.
Screening CC(C)(C)c1ccc(CN(Cc2ccco2)Cc2nnnn2C2CCCC2)cc1 returned Giardia FBPA inh -6.2%, RE007 growth inh 3.3%, TbPYK inhibitor 6.6%, LmPK inh -5.1%, Sm TGR inh -24.9% and LmPK inh confirm -2.7%.
Screening Cc1ccc(C)c(OC2=NS(=O)(=O)c3ccccc32)c1 returned Giardia FBPA inh 2.5%, RE007 growth inh -9.4%, TbPYK inhibitor -19.3%, LmPK inh 10µM*, Sm TGR inh -16.3% and LmPK inh confirm inconclusive.
`COc1cc(C2/C(=C(\O)c3ccc4c(c3)OCCO4)C(=O)C(=O)N2Cc2ccco2)ccc1O` (configuration not stated) gave RE007 growth inh 2.7%, TbPYK inhibitor 0.3%, LmPK inh -2.1% and Sm TGR inh 45.3%.
For O=C1C(c2cc(=O)c3ccccc3[nH]2)=C(O)c2ccccc21 the results were Giardia FBPA inh inconclusive, RE007 growth inh -21.3%, TbPYK inhibitor 8.91µM*, LmPK inh 3.98µM*, Sm TGR inh 4.4% and LmPK inh confirm inconclusive.
Screening Cc1ccnc(NC(=O)c2cc3ccccc3oc2=O)c1 returned Giardia FBPA inh 2.3%, RE007 growth inh -3.0%, TbPYK inhibitor -10.2%, LmPK inh 7.94µM*, Sm TGR inh 6.3% and LmPK inh confirm inconclusive.
`O=C(Nc1nc2ccccc2[nH]1)c1ccccc1F` gave Giardia FBPA inh -10.8%, RE007 growth inh 6.31µM*, TbPYK inhibitor inconclusive, LmPK inh 3.16µM*, Sm TGR inh 8.5% and LmPK inh confirm 6.51µM*.
Screening Cc1ccsc1C(=O)Nc1nc2ccccc2[nH]1 returned Giardia FBPA inh -8.7%, RE007 growth inh inconclusive, TbPYK inhibitor inconclusive, LmPK inh 2.82µM*, Sm TGR inh 7.0% and LmPK inh confirm 20.6µM*.
